Screens deposited in PubChem BioAssay by National Center for Advancing Translational Sciences (NCATS).
Only some compounds are listed: those with a hit (about 9.9% of all), similar ones and a draw of the others.
SW480 rerep – induces DNA re-replication in SW480 colon adenocarcinoma cells. SW480 DNA re-replication, Hoechst DNA content imaging, 48 h. Potency, µM (highest dose often 46.1 µM), without a hit: top-dose re-replication activation, actives largely listed as activators. 340,000 tested, 1.8% active. AID 624297; further: potency means the concentration at half of the fitted maximal effect; % of control where 0% means no effect; nearly all actives have a fitted effect of over 55% in size
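Per well, 250 cells were exposed to pinned compound for 48 hr. Nuclear DNA was visualised with Hoechst (40 min, 37 C) and total object intensity recorded by fluorescence scanning.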
IL-1B inflam inh – inhibitors of inflammasome signaling (IL-1 beta secretion) | 360,000 tested, 4.7% active | activity change, % at 57.5 µM | AID 743279 | THP-1 LPS/ATP IL-1B secretion, AlphaLISA, 16 h; active compounds read low; in the data active means activity change below about -50%; inconclusive means mostly about -30% to -49%; further: on the % scale 0 is the no-effect control and ±100 the full control effect
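Secreted IL-1B measured by AlphaLISA bead assay after 16 h compound exposure of THP-1 cells; compounds (final up to 57.5 uM) added 1 h before LPS (250 ng/mL) and ATP (1.25 mM) stimulation; lower signal means less secretion.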
KB-V1 MDR tox – kills drug-selected multidrug resistant KB-V1 cells | KB-V1 MDR cells viability, CellTiter-Glo, 72 h | Potency, µM (doses to about 46.1 µM), most hits filed as cytotoxic | 400,000 tested, 3.4% active; further: potency means the concentration at half of the fitted maximal effect; on the % scale 0 is the no-effect control and ±100 the full control effect; nearly all actives have a fitted effect of over 60% in size
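In this primary screen, KB-V1 cells overexpressing P-gp are incubated with library compounds (lowest to highest concentration) for 72 h at 37 degrees C before a luminescent ATP viability read.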
KB-3-1 tox – kills parental KB-3-1 adenocarcinoma cells | KB-3-1 viability, CellTiter-Glo ATP luminescence, 72 h | Potency, µM (titrated, usually from 46.1 µM), most hits filed as cytotoxic | 400,000 tested, 1.4% active | AID 1347075; further: potency means the concentration at half of the fitted maximal effect; on the % scale 0 is the no-effect control and ±100 the full control effect; nearly all actives have a fitted effect of over 60% in size
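Cytotoxicity in the drug-sensitive parental line KB-3-1 was scored as loss of CellTiter-Glo luminescence following 72 h incubation with compound. Values come from curve fitting of normalized concentration-response data.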
MCF10A rerep – induces DNA re-replication in MCF 10a normal breast cells; MCF 10A DNA re-replication, Hoechst nuclear intensity, 48 h; Potency, µM (top dose mostly 46.1 µM), without a hit: at the top dose activity, positive = re-replication, usual class: activators; 350,000 tested, 2.9% active; AID 624296; further: potency means the concentration at half of the fitted maximal effect; % of control where 0% means no effect; nearly all actives have a fitted effect of over 50% in size
* marks the source's active call; other numbers are inactive results; i = inactive; ? = inconclusive; · = no result shown. Unless noted, the call rests on the fitted dose curve; in most records, active means well fitted curve in the direction sought with a large enough effect; inconclusive means small, poorly fitted or top-dose-only effect, or another doubt; inactive means no such curve, though single readings can be large; an effect the other way counts as inactive or inconclusive.

SMILES	SW480 rerep	IL-1B inflam inh	KB-V1 MDR tox	KB-3-1 tox	MCF10A rerep
COc1ccc(-n2c(N)c(C(=O)NCc3ccco3)c3nc4ccccc4nc32)cc1OC	18µM*	3	i	i	16µM*
COC(=O)C(CC(C)C)N(Cc1cc(OC)cc(OC)c1)S(=O)(=O)c1ccccc1Br (stereo not drawn)	21µM*	17	i	i	19%
CCn1c(SCC(=O)Nc2ccc(C)cc2Br)nnc1-c1nonc1NC(C)=O	·	·	i	i	·
Cc1ccc(NC(=O)C2=C(c3ccccc3)S(=O)(=O)CCS2(=O)=O)cc1	2.1µM*	-104*	?	?	?
O=[N+]([O-])c1cccc(/C=N\N2CCN(Cc3ccccc3Cl)CC2)c1	-6%	-68*	i	i	?
Cc1ccc(-n2c(=O)c3ccc(C(=O)NCc4ccccc4Cl)cc3n(CC(=O)Nc3cccc(F)c3)c2=O)cc1	·	·	?	i	·
O=S(=O)(Nc1ccc(-c2csc(-c3ccccc3)n2)cc1)c1ccc(F)cc1	12%	-101*	?	?	16µM*
COc1ccc(C(=O)NC(=S)Nc2ccc(CN3CCCCC3)cc2)cc1Cl	25%	-68*	i	i	?
C=CCC[C@H](Cc1ccc(F)cc1)C(=O)O[C@H](CNC(=O)[C@@H](CC=C)CC(=O)N(CCO)Cc1ccccc1)c1ccccc1	?	-58*	i	i	21µM*
NC(=O)c1nsc(C(=O)N(c2cccc(F)c2)C(C(=O)NC2CCCC2)c2ccc(O)cc2)c1N (stereo not drawn)	6%	6	i	i	-4%
COc1ccc(-c2ccc(SCC(=O)NCc3ccco3)nn2)cc1OC	-7%	-8	9.2µM*	i	12%
COc1ccc(C(=O)O)cc1S(=O)(=O)Nc1ccccc1-c1ccccc1	-22%	11	i	i	-31%
O=[N+]([O-])c1ccc(N=Nc2ncc[nH]2)cc1	?	-110*	?	?	?
COc1cc(-c2nc(S(=O)(=O)c3ccc(Cl)cc3)c(N3CCOCC3)o2)cc(OC)c1OC	3%	-29	0.52µM*	i	14%
CCc1ccc(-n2c(SCc3nc(-c4cc(OC)ccc4OC)no3)nnc2-c2ccccc2)cc1	·	·	i	i	·
CCOC(=O)c1c(NC(=S)N2CCCCC2)sc2c1CCN(C(=O)OCC)C2	-44%	·	i	i	21µM*
COc1ccc(Oc2nc(SC)nc3ccsc23)cc1	?	12	?	?	?
CC(C)CCNC(=O)C(CC(C)C)N(Cc1ccc2c(c1)OCO2)C(=O)c1snc(C(N)=O)c1N (stereo not drawn)	5%	-57*	?	i	?
CC(C)CC(=O)C1CCCN(C(=O)c2ccc3oc(Cc4ccccc4)nc3c2)C1 (stereo not drawn)	-6%	-52*	i	?	4%
CC(C)[C@H](CO)Nc1nc(Nc2ccc(Cl)c(C(=O)O)c2)c2ncn(C(C)C)c2n1	3%	8	i	i	8%
Cc1ccc(C2(CCNC(C)c3cccs3)CCOC(C(C)C)C2)cc1 (stereo not drawn)	?	-81*	i	i	0%
COc1cccc2c1Oc1ncccc1N(C(=O)CCC(=O)NCc1ccccc1F)C2	-20%	-7	i	i	0%
C=C[C@@H]1c2cc(C)ccc2N(S(=O)(=O)c2ccc(C)cc2)[C@H](c2ccccc2C(F)(F)F)C1(C#N)C#N	15%	24	i	i	2%
CC(C)c1c(C(=O)N/N=C/c2ccc(OCc3ccccc3)cc2)nnn1-c1nonc1N	?	-12	i	i	11%
NC1=NC(=O)/C(=C/c2cn(Cc3ccccc3)c3ccccc23)S1	16%	50	i	i	?
SMILES	SW480 rerep	IL-1B inflam inh	KB-V1 MDR tox	KB-3-1 tox	MCF10A rerep
FC(F)(F)c1ccc(/C=N/n2c(C3CCCCC3)n[nH]c2=S)cc1	-8%	-10	i	i	23µM*
O=C(Cc1ccccc1)Nc1ccc(C(=O)NCC2COc3ccccc3O2)cc1 (stereo not drawn)	0%	-27	i	i	-15%
CC(=NNC(N)=S)c1ccc2cc3c(cc2c1)OCO3	·	?	0.58µM*	?	·
CCNc1sc(S(C)(=O)=O)nc1S(=O)(=O)c1ccc(Cl)cc1	0%	?	i	i	-3%
Cc1ccc(S(=O)(=O)C=CS(=O)(=O)c2ccc(C)cc2)cc1	·	-17	i	?	·
Cc1ccc(C)c(-n2c3nc(=O)n(C)c(=O)c-3cc3ccccc32)c1	1%	12	i	i	15µM*
Cc1ccc(/C(=N/Nc2ncnc3ccccc23)C(=O)O)cc1	18µM*	35	i	i	12%
Oc1ccc(C[C@H]2CNC(=S)N2CC2CCCN2C[C@H](Cc2ccc(O)cc2)N2C[C@H](Cc3ccccc3)N(CC3CCCCCC3)C2=S)cc1 (stereo partly drawn)	11%	-66*	i	?	?
CCOc1ccc(NC(=O)CN(C)C(=O)C2CCN(C(=O)c3ccc(Cl)cc3)CC2)cc1OCC	-21%	-51*	i	i	1%
Nc1nc(CN2CCN(Cc3ccccc3)CC2)nc(Nc2ccc3c(c2)OCCO3)n1	-3%	12	i	i	-2%
COc1ccccc1-n1c(SCc2cc(=O)oc3cc(O)ccc23)nc2ccccc2c1=O	4%	7	18µM*	?	?
S=c1[nH]nc(-c2cc(-c3ccccc3)n[nH]2)n1/N=C/C(Br)=C/c1ccccc1	?	-99*	?	15µM*	3.3µM*
Cc1cnc(NC(=O)c2nn(C)cc2[N+](=O)[O-])s1	3.7µM*	-94*	?	?	4.1µM*
CCOc1c(OC)ccc2c3c(c(=O)oc12)CCCC3	-12%	-19	8.2µM*	i	15%
COCCNC(=O)C(=O)Nc1ccc2c(c1)N(S(=O)(=O)c1cccs1)CCC2	2.6µM*	22	?	?	?
Cc1cc(C(=O)NC(Cc2c[nH]c3ccccc23)C(=O)O)c(C)o1 (stereo not drawn)	-2%	19	i	i	0%
Cc1cccc(C)c1NC(=O)Cn1nc(-c2ccc(Cl)s2)ccc1=O	?	42	i	i	-8%
CCn1c(C(=O)Nc2ccc(C)cc2C)cc2sc(Cl)cc21	·	·	i	i	·
CC(C)C(C(=O)Nc1ccc(S(N)(=O)=O)cc1)N1C(=O)c2ccccc2C1=O (stereo not drawn)	-4%	35	i	i	0%
COc1cccc(CNC(=O)CN2C(=O)CSc3ccc(S(=O)(=O)N4CCCC4)cc32)c1	-3%	-6	i	i	2%
CSc1ccc(C(=O)C2CCCN(Cc3cccn3-c3cccnc3)C2)cc1 (stereo not drawn)	3%	-96*	?	?	?
Cc1ccc2nc(-c3ccccc3)nn2c1	-12%	25	i	i	2%
O=C(O)c1ccc(Nc2nc(-c3cccnc3)cs2)cc1O	-2%	-1	i	i	-14%
